Test results published in PubChem BioAssay (NCI).
About 79,000 compounds went through this panel and 15% of them were active in at least one assay; those are over-represented in the sample as a whole. The source made the active and inactive calls. Rule as the data show it: active = growth inhibition above about 70%; inactive = the rest.

experiment: NCI Yeast Anticancer Drug Screen. Data for the cln2 rad14 strain (AID 165);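 also: 0% = growth equal to vehicle treated cultures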; details: S. cerevisiae cln2 rad14 strain, at 50.0 µM, active compounds read high
How it was run: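 Strain: cln2 rad14 yeast, altered in cell cycle control and DNA damage repair. Read-out: growth inhibition vs vehicle.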

Structure (SMILES) | growth inhibition
C(=C/c1ccnc2ccccc12)/c1cccs1 | 98.1% (active)
O=P1(O)c2ccccc2CS(=O)(=O)Cc2ccccc21 | -13.2% (inactive)
CN1C(Cl)=NS(=O)(=O)c2ccccc21 | -1.3% (inactive)
O=C1C=CC(=O)N1c1ccc(Cl)cc1 | 84.8% (active)
CC(C)CC(C(=O)SCC(C)N1CCCC1)c1ccccc1 (stereo unspecified) | 71.4% (active)
CC(C)OC(=O)c1ccc(CCC2=CC(=O)C=CC2=O)cc1 | 61.7% (inactive)
Cc1ccnc2[nH]c3ccccc3c(=O)c12 | 21.4% (inactive)
COc1cc(/C=C/C(=O)c2ccc(O)c(OC)c2)ccc1O | 34.2% (inactive)
CC12C=CC(=O)C=C1CCC1C3CCC(O)(C(=O)CO)C3(C)CC(O)C12F (stereo unspecified) | 72.8% (active)
O=Cc1ccc2c(c1)CC1(C2)Cc2ccc3c(c2C1)CCC3 (stereo unspecified) | 73% (active)
C[N+](C)(C)CC(=O)N/N=C(\C(=O)NC1=C(Cl)C(=O)c2ccccc2C1=O)C(C#N)c1nc(-c2ccc([N+](=O)[O-])cc2)cs1 (stereo unspecified) | 50.6% (inactive)
NC(=O)CC1CCC(c2ccccc2)CC1 (stereo unspecified) | -47.6% (inactive)
O=C(CC(C[N+](=O)[O-])c1ccc2c(c1)OCO2)c1ccccc1 (stereo unspecified) | 4.65% (inactive)
CC(=O)OCCCCCCCCCCCCCCO | -33.1% (inactive)
CCOC(=O)c1sc(N/N=C2\NC(=O)/C(=C/c3ccc([N+](=O)[O-])cc3)S2)nc1C | 87.1% (active)
O=C1OC(c2ccc3c(c2)OCO3)Sc2ccccc21 (stereo unspecified) | -2.5% (inactive)
